Source: PubChem (National Center for Advancing Translational Sciences (NCATS))
Shown are actives, neighbours in structure and some others; about 6.5% of the full set was active somewhere.
Vaccinia Venus: qHTS for Stage-Specific Inhibitors of Vaccinia Orthopoxvirus: Venus Reporter Primary qHTS; Vaccinia virus Venus reporter expression, fluorescence; Potency, µM (top dose mostly 36.5 µM), for inactives: top-dose activity change, negative = inhibition, usual class: inhibitors; AID 720580, 2013; actives 0.46% (n = 330,000); calls by dose curve; tested in A549 cells; note: potency is the fitted concentration of half-maximal effect; nearly all actives have a fitted effect of over 30% in size
MARV entry inh: qHTS for inhibitors of binding or entry into cells for Marburg Virus | Marburg virus pseudotyped entry inhibition, cell reporter | Potency, µM (doses to about 37.8 µM), inactives show at the highest dose activity change, negative = inhibition, actives largely listed as inhibitors | actives 1.8% (n = 300,000); calls by dose curve; tested in HEK293 cells; note: potency is the fitted concentration of half-maximal effect
Vaccinia mCherry: qHTS for Stage-Specific Inhibitors of Vaccinia Orthopoxvirus: mCherry Reporter Primary qHTS; Potency, µM (titrated, usually from 36.5 µM), without a hit: top-dose activity change, negative = inhibition, actives largely listed as inhibitors; actives 0.63% (n = 310,000); Vaccinia virus mCherry reporter infection, fluorescence; calls by dose curve; tested in A549 cells; note: potency is the fitted concentration of half-maximal effect; nearly all actives have a fitted effect of over 35% in size
FMDV antiviral: High Throughput Screening for Foot and Mouth Disease Virus Antivirals; FMDV antiviral cell-based qHTS; Potency, µM (highest dose often 57.9 µM), without a hit: at the highest dose activity change, negative = inhibition, most hits filed as inhibitors; actives 1.2% (n = 410,000); calls by dose curve; tested in HEK293T cells; note: read-out not given here; potency is the fitted concentration of half-maximal effect; nearly all actives have a fitted effect of over 45% in size
LASV entry inh: qHTS for Inhibitors of binding or entry into cells for Lassa Virus | Lassa virus pseudotype entry inhibition, cell reporter | Potency, µM (series often up to 37.9 µM), without a hit: top-dose activity change, negative = inhibition, usual class: inhibitors | actives 1.2% (n = 300,000) | AID 540256, 2011; calls by dose curve; tested in HEK293 cells; note: potency is the fitted concentration of half-maximal effect; nearly all actives have a fitted effect of over 50% in size
HCMV antiviral: qHTS Assay for inhibitors of the human cytomegalovirus (HCMV) | HFF cells, HCMV-luciferase reporter, 72 h; active compounds read low | activity change, negative = inhibition, % at 57.5 µM | actives 4.5% (n = 410,000); in the data active = activity change below about -60%; inconclusive = no clear call, values can overlap the other calls; inactive = above about -39%
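Human foreskin fibroblasts infected with luciferase-reporter HCMV at MOI 1 PFU/cell, compounds at two doses. Luciferase measured 72 h post infection; normalized to buffer-only basal and Salinomycin (10uM) controls.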
* marks the source's active call; other numbers are inactive results; i = inactive; ? = inconclusive; . = no result given; [ ] = another dose, or the depositor's remark. % is set by controls: 0 for no effect and ±100 for the full control effect.

SMILES | Vaccinia Venus | MARV entry inh | Vaccinia mCherry | FMDV antiviral | LASV entry inh | HCMV antiviral
C=CCOC(=O)c1[nH]c2c(c1C)C(=O)CC(c1ccco1)C2 (stereo not given) | -22.2% | . | ? | 5.9% | . | .
CN1CCN(Cc2nc3ccccc3c(=O)n2Cc2nc(-c3cccc([N+](=O)[O-])c3)cs2)CC1 | -13.0% | ? | -23.5% | -0.9% | ? | -13.6
COc1ccccc1OCC(=O)Nc1nc2c(s1)CCCC2 | . | . | . | 19.5% | . | -66.9*
CC(C)Cc1nn2c(=O)cc(COC(=O)c3ccccc3NC(=O)c3ccccc3)nc2s1 | -7.7% | . | -13.8% | 14.8% | 25.7%[46.1 µM] | -10.8
CCOC(=O)C1(CCc2ccccc2)CCN(C2CCSCC2)CC1 | -10.3% | 10µM* | -3.0% | -13.9% | ? | -26.7
CCc1nnc(NC(=O)CSc2nc3cccnc3n2C2CCCCC2)s1 | -9.6% | 2.51µM* | -20.0% | ? | 5.62µM* | ?
O=C(Nc1cccc2ncccc12)c1ccc([N+](=O)[O-])o1 | ? | ? | ? | 8.4% | ? | -99.8*
COc1ccc(CN2[C@@H](CC(C)=O)c3ccc(/C=C/C(C)=O)cc3S2(=O)=O)cc1 | -12.6% | . | -9.7% | 31.6µM* | . | 33.8
Cc1nn(-c2ccc(N3CCCC3)nn2)c(C)c1CCC(=O)NCc1ccccc1F | -7.3% | . | -9.1% | 13.0% | 3.9%[46.1 µM] | ?
O=C(Cn1nc(N2CCN(c3ccccc3)CC2)ccc1=O)NCc1cccc(Cl)c1 | -9.2% | . | -13.1% | -26.7% | 2.3%[46.1 µM] | -20.7
CCCC(C(=O)NC1CCCC1)N(Cc1ccccc1Cl)C(=O)c1snc(C(N)=O)c1N (stereo not given) | -4.3% | 10µM* | -8.5% | 16.5% | 1.7%[46.1 µM] | ?
O=C(Oc1cccc(C(=S)N2CCOCC2)c1)c1ccc([N+](=O)[O-])cc1[N+](=O)[O-] | ? | 5.4%[46.1 µM] | 5.62µM* | -13.4% | -0.9% | -7.9
CCn1cnc2cc(NCc3nc4ccccc4n3C)ccc21 | -6.2% | ? | i | . | ? | 96.6
Cc1cc(C)cc(Nc2ccc3nonc3c2[N+](=O)[O-])c1 | -11.5% | -20.1% | -14.8% | ? | 2.5% | -82.6*
Cc1cc2oc(C(=O)Nc3ccc(S(=O)(=O)Nc4nccs4)cc3)cc(=O)c2cc1Cl | . | . | . | -7.8% | . | -78.9*
Oc1ccc2c3c1OC1c4[nH]c5ccccc5c4C[C@@]4(O)C(C2)N(CC2CC2)CC[C@]314 (stereo not given in full) | -22.1% | . | -7.8% | 0.0% | . | 42.1
Cc1ccc(N/C=C/C(=O)c2cccs2)cc1C | -14.1% | ? | -7.2% | ? | 10µM* | 47.4
CN(C)CC1CCC/C(=C\c2ccc(OC(=O)c3ccc(Cl)cc3)cc2)C1=O (stereo not given) | ? | ? | -20.6% | ? | ? | -96.9*
O=C(Nc1ccc(S(=O)(=O)Nc2cnc3ccccc3n2)cc1)c1ccc(F)cc1 | -1.8% | -12.7%[46.1 µM] | i | 12.0% | -9.8% | -9.9
COc1ccc(-n2c(=O)cnc3cnc(N4CCN(C)CC4)nc32)cc1 | . | . | . | 4.3% | . | .
c1ccc(CCNc2nc(-c3ccccn3)nc3ccccc23)cc1 | -16.4% | ? | -22.9% | ? | ? | -103.4*
NC(=O)Nc1ccc(/C=C2\C=Cc3ccccc32)cc1 | -28.7% | . | -19.9% | . | . | .
CC1=C[C@]23OC(C)(C)C[C@@]2(C)C[C@H](C)C3=CC1=O | . | . | . | . | . | 18.1
CC(C)CC(COCc1ccc(Cl)cc1)N1CCN(C(=O)c2ccc(Cl)cc2Cl)CCC1=O (stereo not given) | ? | ? | -7.6% | -16.0% | 14.6µM* | 1.9
CCn1c(/C=C2/C(=O)N(C)c3ccccc32)nc2ccccc2c1=O | -6.5% | -25.5% | -9.9% | ? | ? | 55.1
